For test [1], the target named is T1, GST-Nv-NF-kB (Ser allele) (Nematostella vectensis, UniProt A7UNT2 2-411).
T1 sequence: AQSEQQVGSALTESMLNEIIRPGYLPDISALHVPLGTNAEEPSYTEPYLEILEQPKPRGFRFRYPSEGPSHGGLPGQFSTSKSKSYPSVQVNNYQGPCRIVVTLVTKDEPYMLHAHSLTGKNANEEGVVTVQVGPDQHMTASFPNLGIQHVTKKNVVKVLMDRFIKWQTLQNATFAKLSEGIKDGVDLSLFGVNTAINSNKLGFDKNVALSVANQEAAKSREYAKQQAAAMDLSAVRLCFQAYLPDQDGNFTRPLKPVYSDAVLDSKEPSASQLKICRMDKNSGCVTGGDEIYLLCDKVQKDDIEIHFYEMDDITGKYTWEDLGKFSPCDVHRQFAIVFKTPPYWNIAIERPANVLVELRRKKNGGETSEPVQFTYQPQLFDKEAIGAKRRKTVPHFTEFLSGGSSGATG
Description: protein-binding microarray (PBM); PBM: ~300 nM protein, 6 mM HEPES pH 7.8, 80 mM KCl, 0.5 mM EDTA, 0.5 mM EGTA, 6% glycerol, 35 ng/ul poly-dIdC, 1% milk, 1 h, room temperature; Ap Aiptasia and Nv Nematostella (sea anemones) / Co Capsaspora / Aq Amphimedon (sponge) / Dm Drosophila / Hu human; RHD is the Rel homology domain; high values mean tight binding. Conditions: dsDNA, one strand shown.

The target of a further test is GST-Hu-p50 (Homo sapiens, UniProt P19838 7-356). The test is described as above. To be noted: dsDNA, one strand shown.

These results are taken from paper PMC5700166.

Sequence of GST-Hu-p50 (P19838 7-356): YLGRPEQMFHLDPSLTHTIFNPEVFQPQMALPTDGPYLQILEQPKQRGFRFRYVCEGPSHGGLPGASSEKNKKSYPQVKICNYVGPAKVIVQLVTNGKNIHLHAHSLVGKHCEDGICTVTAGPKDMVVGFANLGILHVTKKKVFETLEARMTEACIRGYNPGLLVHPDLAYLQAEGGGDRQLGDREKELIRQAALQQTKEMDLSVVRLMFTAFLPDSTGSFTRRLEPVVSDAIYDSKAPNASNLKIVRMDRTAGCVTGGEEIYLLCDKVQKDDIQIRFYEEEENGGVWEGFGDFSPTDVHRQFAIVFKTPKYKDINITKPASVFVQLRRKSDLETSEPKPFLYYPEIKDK

With “CCGATTAACATCAAACACCCCCCTGATGTTAATCGGGTCTTGATTCGCTTGACGCTGCTG”, the figures for the binding signal (in test [1]; in the test with GST-Hu-p50) were 4.8 z-score and 4.57 z-score, respectively.

Take “CCGATTAACATCACCAATTTCCCTGATGTTAATCGGGTCTTGATTCGCTTGACGCTGCTG”: the values for the binding signal (in test [1]; with GST-Hu-p50) were 6.05 z-score and 3.76 z-score, respectively.

On to “CCGATTAACATCAACCACCCCCCTGATGTTAATCGGGTCTTGATTCGCTTGACGCTGCTG”, for which the binding signal in test [1] was determined as 3.31 z-score; in the test with GST-Hu-p50, 4.14 z-score.

For “CCGATTAACATCAAGGAATACCCTGATGTTAATCGGGTCTTGATTCGCTTGACGCTGCTG”, the binding signal was determined as 4.74 z-score in test [1] and 4.19 z-score with GST-Hu-p50.

As to “CCGATTAACATCAAGCACCCCCTTGATGTTAATCGGGTCTTGATTCGCTTGACGCTGCTG”, the binding signal in test [1] is 4.85 z-score; in the test with GST-Hu-p50, 4.55 z-score.

For “CCGATTAACATCAGGGAAATATATGATGTTAATCGGGTCTTGATTCGCTTGACGCTGCTG”, the binding signal was 5.62 z-score in test [1] and 4.03 z-score with GST-Hu-p50.

Turning to “CCGATTAACATCACGGGAACCCCTGATGTTAATCGGGTCTTGATTCGCTTGACGCTGCTG”, the binding signal in test [1] is 2.26 z-score; with GST-Hu-p50 it was 3.43 z-score.

In the case of “CCGATTAACATCAAAAAAAATCCTGATGTTAATCGGGTCTTGATTCGCTTGACGCTGCTG”, the figures for the binding signal (in test [1]; with GST-Hu-p50) were 1.23 z-score and 1.51 z-score, respectively.

As to “CCGATTAACATCAACATGGGAAATGATGTTAATCGGGTCTTGATTCGCTTGACGCTGCTG”, the binding signal in test [1] was found to be 2.18 z-score; in the test with GST-Hu-p50 it was 1.56 z-score.

As for “CCGATTAACATCAGACATTCCCATGATGTTAATCGGGTCTTGATTCGCTTGACGCTGCTG”, the values for the binding signal (in test [1]; with GST-Hu-p50) were 2.32 z-score and 1.02 z-score, respectively.

For “CCGATTAACATCAGAAATCCCGATGATGTTAATCGGGTCTTGATTCGCTTGACGCTGCTG”, the binding signal is 2.04 z-score in test [1] and 2.55 z-score with GST-Hu-p50.

With “CCGATTAACATCAGGGGGTCTACTGATGTTAATCGGGTCTTGATTCGCTTGACGCTGCTG”, the results for the binding signal (in test [1]; with GST-Hu-p50) were 2.55 z-score and 3.36 z-score, respectively.

Regarding “CCGATTAACATCAAATATACCCCTGATGTTAATCGGGTCTTGATTCGCTTGACGCTGCTG”, the binding signal (in test [1]; with GST-Hu-p50) was 2.88 z-score in each case.

With “CCGATTAACATCAGAAATTACCATGATGTTAATCGGGTCTTGATTCGCTTGACGCTGCTG”, the binding signal in test [1] stood at 3.08 z-score; in the test with GST-Hu-p50, 2.24 z-score.

Turning to “CCGATTAACATCAAATCGGGAAATGATGTTAATCGGGTCTTGATTCGCTTGACGCTGCTG”, the binding signal was determined as 2.88 z-score in test [1] and 1.88 z-score with GST-Hu-p50.

In the case of “CCGATTAACATCAGGCCGTCCCCTGATGTTAATCGGGTCTTGATTCGCTTGACGCTGCTG”, the binding signal in test [1] is 3.43 z-score; in the test with GST-Hu-p50, 3.86 z-score.

For “CCGATTAACATCACGGTATTTCCTGATGTTAATCGGGTCTTGATTCGCTTGACGCTGCTG”, the values for the binding signal (in test [1]; in the test with GST-Hu-p50) were 1.75 z-score and 1.48 z-score, respectively.

On to “CCGATTAACATCAGAAATCCCGCTGATGTTAATCGGGTCTTGATTCGCTTGACGCTGCTG”, for which the binding signal (in test [1]; with GST-Hu-p50) was 2.45 z-score in each case.

For “CCGATTAACATCAGGGAATTCGATGATGTTAATCGGGTCTTGATTCGCTTGACGCTGCTG”, the binding signal worked out at 4.38 z-score in test [1] and 2.58 z-score in the test with GST-Hu-p50.

Regarding “CCGATTAACATCAACATCCCCCCTGATGTTAATCGGGTCTTGATTCGCTTGACGCTGCTG”, the binding signal in test [1] came out at 5.5 z-score; with GST-Hu-p50, 4.91 z-score.

Turning to “CCGATTAACATCAGGGGATGGGATGATGTTAATCGGGTCTTGATTCGCTTGACGCTGCTG”, the binding signal came to 4.39 z-score in test [1] and 2.85 z-score with GST-Hu-p50.

Regarding “CCGATTAACATCACCCATCCCCCTGATGTTAATCGGGTCTTGATTCGCTTGACGCTGCTG”, the binding signal in test [1] stood at 4.96 z-score; with GST-Hu-p50, 4.2 z-score.

Regarding “CCGATTAACATCAGGGAAAACACTGATGTTAATCGGGTCTTGATTCGCTTGACGCTGCTG”, the binding signal in test [1] worked out at 5.79 z-score; with GST-Hu-p50 it was 4.24 z-score.

Turning to “CCGATTAACATCAAAGCATTCCCTGATGTTAATCGGGTCTTGATTCGCTTGACGCTGCTG”, the binding signal in test [1] is 2.52 z-score; with GST-Hu-p50, 2.12 z-score.

As to “CCGATTAACATCAAGGAATTTCCTGATGTTAATCGGGTCTTGATTCGCTTGACGCTGCTG”, the binding signal in test [1] came out at 1.22 z-score; in the test with GST-Hu-p50, 1.48 z-score.

As for “CCGATTAACATCAGGGGGTAACCTGATGTTAATCGGGTCTTGATTCGCTTGACGCTGCTG”, the binding signal in test [1] amounted to 3.93 z-score; with GST-Hu-p50, 4.28 z-score.

As to “CCGATTAACATCACCAAAACCCCTGATGTTAATCGGGTCTTGATTCGCTTGACGCTGCTG”, the results for the binding signal (in test [1]; with GST-Hu-p50) were 4.14 z-score and 4.83 z-score, respectively.

For the sequence “CCGATTAACATCACGGGACTCCCTGATGTTAATCGGGTCTTGATTCGCTTGACGCTGCTG”, the binding signal in test [1] stood at 3.64 z-score; with GST-Hu-p50, 3.14 z-score.

For “CCGATTAACATCAGGGAAACCACTGATGTTAATCGGGTCTTGATTCGCTTGACGCTGCTG”, the figures for the binding signal (in test [1]; with GST-Hu-p50) were 4.02 z-score and 3.94 z-score, respectively.

Regarding “CCGATTAACATCAGGACAGTCCCTGATGTTAATCGGGTCTTGATTCGCTTGACGCTGCTG”, the figures for the binding signal (in test [1]; in the test with GST-Hu-p50) were 2.87 z-score and 4.04 z-score, respectively.

For the sequence “CCGATTAACATCAGGACTGTCCCTGATGTTAATCGGGTCTTGATTCGCTTGACGCTGCTG”, the binding signal was 2.57 z-score in test [1] and 3.92 z-score with GST-Hu-p50.

With “CCGATTAACATCACGTTCCCCCCTGATGTTAATCGGGTCTTGATTCGCTTGACGCTGCTG”, the results for the binding signal (in test [1]; with GST-Hu-p50) were 5.78 z-score and 5.15 z-score, respectively.

As for “CCGATTAACATCATTTCCCTTGATGATGTTAATCGGGTCTTGATTCGCTTGACGCTGCTG”, the figures for the binding signal (in test [1]; with GST-Hu-p50) were 3.44 z-score and 2.51 z-score, respectively.

In the case of “CCGATTAACATCAATGCACCCCCTGATGTTAATCGGGTCTTGATTCGCTTGACGCTGCTG”, the binding signal in test [1] came to 4.37 z-score; in the test with GST-Hu-p50, 4.12 z-score.

“CCGATTAACATCAAGGAAAAACCTGATGTTAATCGGGTCTTGATTCGCTTGACGCTGCTG”: the binding signal amounted to 1.47 z-score in test [1] and 1.12 z-score in the test with GST-Hu-p50.

As to “CCGATTAACATCAGGTATTCCCATGATGTTAATCGGGTCTTGATTCGCTTGACGCTGCTG”, the binding signal in test [1] is 2.85 z-score; with GST-Hu-p50, 1.73 z-score.
